Here are results for 40 compounds from PubChem BioAssay (Tox21).

Active and inactive are the calls of the source. A call without a number means that no potency is given here. The call rests on the fitted dose curve; in most records, active means well fitted curve in the direction sought with a large enough effect in the repeat runs; inconclusive means weak or mixed curves; inactive means flat fitted curve, though single readings scatter.

This assay is described as follows: qHTS assay to test for compound auto fluorescence at 535 nm (green) in HepG2 cell free culture (AID 720686). The note with it: Cell-free medium, green autofluorescence 485/535 nm; series mostly up to 91.3 µM. The source says:
U.S. Tox21 Program National Center for Advancing Translational Sciences [NCATS] NIH Chemical Genomics Center [NCGC] U.S. Environmental Protection Agency [EPA] National Institutes of Environmental Health Sciences [NIEHS] National Toxicology Program [NTP] U.S. Food and Drug Administration [FDA] Tox21 Assay Overview: Compound auto fluorescence often interferes with screening of the compound library against various biological targets and signaling pathways. Some of these compounds may have fluorophoric properties. Such properties may interfere with the assay outputs resulting in false positives and/or negatives. To decrease such complications and ensure the compound activities are relevant in terms of biological response, the Tox21 10K compound library was screened for auto fluorescence. From the fluorophores used as reporter signals in our screening assays, the auto fluorescence equivalencies of compounds against three fluorophores have been evaluated: Triamterene, Fluorescein and Rose Bengal sodium for blue, green and red fluorescence, respectively. The fluorescence intensities were measured using Excitation/Emission wavelengths at 405/460nm, 485/535nm and 540/590nm for blue, green and red labels, respectively. This assay includes the green fluorescence data.
Tox21 Assay Protocol Summary: 5 uL of culture medium (MEM containing 10% FBS) per well was dispensed into black wall/clear bottom 1536-well plates using a Multidrop Combi Dispenser (ThermoFisher Scientific, Waltham, MA). After 23 nL compound or DMSO vehicle was transferred into assay plate by a pintool work station (Kalypsys, San Diego, CA), fluorescence intensities in the assay plates were measured by an Envision (PerkinElmer, Shelton, CT) plate reader using three labels for measuring blue, green and red fluorescence at […] 460, 535 and 590nm respectively.
For orientation: Quantitative high-throughput screening tests each substance at several concentrations.
In the case of `O=C1CCC(=O)O1`, the Potency entry is “inactive”. Still for that read-out and setting: in the case of `Nc1ccccc1S(=O)(=O)c1ccccc1` it was “inactive”; in that of `CC(C)=CCC/C(C)=C/CC/C(C)=C/CO`, “inactive”; in that of `CCC(C)(C)CC`, “inactive”. For the compound `Cc1oc2c(NC(=O)c3c(Cl)cccc3Cl)cccc2c1C(C)(C)O`, the Potency entry is “inactive”.

Consider `C=C1C(=C/C=C2\CCC[C@]3(C)[C@@H]([C@H](C)/C=C/[C@@H](O)C4CC4)CC[C@@H]23)C[C@@H](O)C[C@@H]1O`, for which the Potency result is “inactive”.

Consider `O=C1[C@H]2CCCC[C@H]2C(=O)N1CCCCN1CCN(c2nsc3ccccc23)CC1`, for which the Potency entry was “inactive”. Same read-out and setting: in the case of `CCOc1ccc(O)cc1` it was “inactive”; in that of `NCC(=O)CCC(=O)O`, “inactive”; in that of `C=C(C)C(=O)OCC`, “inactive”. Consider `CCCCCCCCCc1ccc(OCCOCCO)cc1`, for which the Potency result was “inactive”.

As to `CCCCCCCCO[C@@H]1O[C@H](CO)[C@@H](O)[C@H](O)[C@H]1O`, the Potency entry was “inactive”. As to `CCc1c(C(=O)NN2CCCCC2)nn(-c2ccc(Cl)cc2Cl)c1-c1ccc(Br)cc1`, the Potency result is “inactive”. In the case of `COC(=O)C1=C(C)NC(COC(N)=O)=C(C(=O)OC(C)C)C1c1cccc(Cl)c1Cl` (stereo not given), the Potency entry is “inactive”. Same read-out and setting: the entry for `Cc1ccc(N=Nc2c(O)c(C(=O)O)cc3ccccc23)c(S(=O)(=O)O)c1` is “inactive”; for `Cn1c(=O)cc(Oc2ccc(F)cc2F)c2cnc(NCC(C)(C)O)nc21` it is “inactive”; for `O=C(OCCCCCCOC(=O)c1ccccc1)c1ccccc1` it is “inactive”. For the compound `C[C@H]1C[C@H]2[C@@H]3CCC4=CC(=O)C=C[C@]4(C)[C@@]3(Cl)[C@@H](O)C[C@]2(C)[C@@]1(O)C(=O)CO`, the Potency entry was “inactive”. The same measure, in the same setting: in the case of `C[C@@H](c1ncncc1F)C(O)(Cn1cncn1)c1ccc(F)cc1F` (stereo not given in full) it was “inactive”.

For the compound `Nc1ccc(N)c2c1C(=O)c1ccccc1C2=O`, the Potency entry is “inactive”.

`CC1=CCCC(C)(C)C12CCC(C)O2` (stereo not given): the Potency result is “inactive”.

For `C[N+]1(CC2COC(c3ccccc3)(C3CCCCC3)O2)CCCCC1` (stereo not given), the Potency result was “inactive”. Turning to `C=CCOc1ccccc1OCC(O)CNC(C)C` (stereo not given), the fluorescence, % of fluorescein control is 0.0052% [at 18.6 µM] (inactive). The same measure, in the same setting: the figure for `C/C=C/C(=O)CC` is -0.0146% [at 18.6 µM] (inactive). Regarding `CCC(Cl)CCC(Cl)C(Cl)CC(Cl)C(Cl)C(Cl)CCl` (stereo not given), the Potency result is “inactive”. For the compound `O=C(CS)Nc1ccccc1`, the Potency entry was “inactive”.

For `CCCOC(C(=O)OC1CCN(C)CC1)(c1ccccc1)c1ccccc1`, the Potency result is “inactive”. For `CCCCC(CC)CN1C(=O)C2C3C=CC(C3)C2C1=O` (stereo not given), the Potency result is “inactive”. As for `OCc1cc(C(O)CNCCCCCCOCCCCc2ccccc2)ccc1O` (stereo not given), the Potency entry was “inactive”. On the same count and under the same terms, in the case of `OCCN1CCN(CCCN2c3ccccc3C=Cc3ccccc32)CC1` it was “inactive”; in that of `Nc1c(CC(=O)O)cccc1C(=O)c1ccc(Br)cc1`, “inactive”. Take `COc1cccc(N(C)C(=S)Oc2ccc3c(c2)CCCC3)n1`: the Potency result was “inactive”. On to `CCCNCC(O)COc1ccccc1C(=O)CCc1ccccc1` (stereo not given), for which the Potency entry was “inactive”. Still for that read-out and setting: the entry for `CC[N+]1(CC)CCC(=C(c2ccccc2)c2ccccc2)C1C` (stereo not given) is “inactive”; for `O=C(c1ccc(F)cc1)C1CCN(CCn2c(=S)[nH]c3ccccc3c2=O)CC1` it is “inactive”; for `O=C1OC(=O)C2C3C=CC(C3)C12` (stereo not given) it is “inactive”.

`CC(C)(COC(=O)c1ccccc1)COC(=O)c1ccccc1`: the Potency result is “inactive”. Turning to `C[Si](C)(CCCN)O[Si](C)(C)CCCN`, the Potency result is “inactive”. Still for that read-out and setting: the entry for `O=S(=O)(Oc1ccc(Cl)cc1)c1ccccc1` is “inactive”.

For `C/C(=C(\CCOP(=O)(O)O)SC(=O)c1ccccc1)N(C=O)Cc1cnc(C)nc1N`, the fluorescence, % of fluorescein control was -0.0244% [at 18.6 µM] (inactive).
